PubChem BioAssay (NCI)
Several values for one entry are separate records, joined by “and”; a condition that tells them apart may be missing. Equal values may be shown once. About 79,000 compounds went through this panel and 15% of them were active in at least one assay; those are over-represented in the sample as a whole. A number with no mark means an inactive call. Activity calls are given as the source filed them. Cut-off read from the data, not from the text of the source: active = growth inhibition above about 70%; inactive = the rest.

Assay: NCI Yeast Anticancer Drug Screen. Data for the sgs1 mgt1 strain (AID 161);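 note: 0% = growth of cultures given vehicle only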
Conditions: S. cerevisiae sgs1 mgt1 strain, at 50.0 µM, hits give high values
How it was run: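 Yeast cells carrying a defined DNA-repair defect were exposed to test compounds. Growth inhibition was measured relative to vehicle-treated controls.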

| SMILES | growth inhibition |
| --- | --- |
| CC1(C)OC2(C)CCC1C(O)C2N1CCCCC1 (stereo not given) | -13.4% |
| CCOC(=O)/C(=C\c1ccc(OC)cc1)[Se]c1ccccc1 | 39.5% |
| CC1=CC(=O)CC2(C)CCC(C(C)CC(=O)CC(C)C)CC12OO (stereo not given) | 91.6% (active) and 91.4% (active) |
| CC1(C)N=C(c2ccccc2)C2(c3ccccc3)N1C2(C)C (stereo not given) | 16.8% |
| C[N+](C)=c1nc(N2CCc3ccccc3C2)ss1 | 26.4% |
| C[C@@H]1C[C@@]2(O[C@@H]2C)C(=O)O[C@@H]2CCN3CC=C(COC(=O)[C@]1(C)O)[C@H]23 | -7.95% |
| O=C(CS(=O)(=O)O)Nc1ccccc1 | 27.9% |
| C[CH2][Sn]1([CH2]C)[O]C(=O)[O][Sn]([CH2]C)([CH2]C)[O]1 | -30.2% |
| O=C(OCCOCCOC(=O)C(Cl)(Cl)Cl)C(Cl)(Cl)Cl | -29.4% |
| CC(C)(C)[SH+]CC[SH+]C(C)(C)C.[C-]#[O+].[C-]#[O+].[C-]#[O+].[C-]#[O+].[Cr] | -7.25% |
| COC(=O)C1=C(C)N2CCCOC2(C)C(C(=O)OC)C1c1cccc(Cl)c1 (stereo not given) | 40.5% |
| O=C(O)C(C(=O)O)P(=S)(S)c1ccccc1 (stereo not given) | -2.75% |
| C[P+](CCl)(CCl)CCl | -11.7% |
| S=C(SSC(=S)N(Cc1ccccc1)Cc1ccccc1)N(Cc1ccccc1)Cc1ccccc1 | 2.95% |
| C[CH2][Sn](/[CH]=C/C=C/OC)([CH2]C)[CH2]C | 66.2% |
